Only a selection was taken, and hits are over-represented in it overall.
STK33 inh = STK33 kinase inhibitors, primary screen, biochemical, luminescence, ADP-Glo, MBP substrate. Serine/threonine-protein kinase 33 (Homo sapiens), Q9BYT3. inhibition, % at 12.5 µM. 27,000 compounds, 0.44% hits; in the data active = inhibition above about 20%; inconclusive = no clear call, values can overlap the other calls
Target sequence (Q9BYT3 whole entry, looked up): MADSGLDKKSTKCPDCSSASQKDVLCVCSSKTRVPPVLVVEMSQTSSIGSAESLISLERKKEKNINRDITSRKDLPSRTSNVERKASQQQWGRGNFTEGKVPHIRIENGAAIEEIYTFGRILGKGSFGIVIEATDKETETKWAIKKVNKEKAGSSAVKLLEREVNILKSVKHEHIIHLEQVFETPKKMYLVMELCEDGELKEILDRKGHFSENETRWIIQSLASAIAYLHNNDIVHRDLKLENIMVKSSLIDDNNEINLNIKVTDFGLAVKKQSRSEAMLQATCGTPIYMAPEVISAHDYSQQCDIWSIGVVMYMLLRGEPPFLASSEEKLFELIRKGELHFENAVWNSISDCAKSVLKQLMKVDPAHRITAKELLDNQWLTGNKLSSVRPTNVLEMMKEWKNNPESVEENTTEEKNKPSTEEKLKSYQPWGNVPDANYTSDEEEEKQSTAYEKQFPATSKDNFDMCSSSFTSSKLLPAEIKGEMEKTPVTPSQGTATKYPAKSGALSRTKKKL
NOMO-1 viab = NOMO-1 AML cell viability reduction, primary screen, STK33 inhibitor project, CellTiter-Glo luminescence; NOMO-1 AML viability, 72 h; inhibition, % (test concentration not listed); 37,000 compounds, 7.5% hits; AID 2330, 2010; in the data active = inhibition above about 80%; inconclusive = no clear call, values can overlap the other calls
PD-1 reversal = activators reversing PD-1 mediated T-cell inhibition, primary screen, luminescence, primary human CD4 T cells, PD-L1 beads | 29,000 tested, under 10 active | AID 2316, 2010 | activation, % (test concentration not listed) | CellTiter-Glo 96 h; call rule not given here;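 note: 0% = median vehicle wells and 100% = positive control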
An asterisk follows results filed as active; ? = inconclusive; . = no result given.

SMILES	STK33 inh	NOMO-1 viab	PD-1 reversal
CC(CCc1ccccc1)N=c1c([N+](=O)[O-])nn(-c2ccccc2)n1O (stereo not given)	-2.7	18.2	1.2
COc1ccc2oc3ccccc3c(=O)c2c1	60.7*	?	-0.8
COc1ccc(NC(=O)C2CCCCC2C(=O)O)cc1 (stereo not given)	0.6	0.6	.
O=C(COC(=O)C1CC=CCC1C(=O)OCC(=O)c1ccc(Cl)cc1)c1ccc(Cl)cc1 (stereo not given)	.	44.6	-1.6
COc1ccc(CN(C)C[C@@H]2Oc3ccc(NC(=O)Nc4ccc(OC)cc4)cc3C(=O)N([C@@H](C)CO)C[C@H]2C)cc1	.	-12.0	.
C[C@H]1CN([C@@H](C)CO)C(=O)c2cc(NC(=O)Nc3ccc(C(F)(F)F)cc3)ccc2O[C@H]1CN(C)Cc1ccccc1	-1.1	102.6*	-3.0
CCOC(=O)c1cnc2ccc(OCC)cc2c1NC(C)CC (stereo not given)	3.2	117.1*	-20.6
Cc1cccc(NC(=O)COc2ccc3c(=O)c(-c4ccccc4)coc3c2)c1C	1.3	49.8	-0.3
O=C(CSc1nccc(=O)[nH]1)Nc1cccc(F)c1	-1.2	22.8	0.2
O=C(NCc1ccccn1)C(=O)Nc1ccc(Cl)c(Cl)c1	0.3	2.3	.
CCN(CC)CCOc1ccccc1	.	-1.1	-0.1
COc1ccccc1NC(=O)C(CCS(C)(=O)=O)N1C(=O)c2ccc(Br)cc2C1=O (stereo not given)	-3.9	-20.2	1.6
CSc1ccccc1NC(=O)CN(c1ccc(I)cc1)S(C)(=O)=O	0.2	22.8	.
C[C@H](CO)N1C[C@H](C)[C@H](CN(C)Cc2ccccc2)Oc2c(NC(=O)Nc3ccc(F)cc3)cccc2C1=O	.	63.0	-0.9
Cc1ccc(NS(=O)(=O)c2cc(C(=O)Nc3ccccc3C(=O)N3CCOCC3)ccc2Cl)c(C)c1	0.0	-1.2	1.7
CC1(C)CC(=O)C(C=NCc2ccc(F)cc2)=C(O)C1	.	1.6	0.3
C[C@H](CO)N1C[C@H](C)[C@H](CN(C)Cc2ccc(-c3ccccc3)cc2)Oc2ccc(NC(=O)NC3CCCCC3)cc2CC1=O	-1.5	87.0*	-3.3
Cc1cc2ncc(-c3ccnc(SCCS(=O)(=O)c4ccccc4)n3)c(C)n2n1	.	29.4	0.6
Cc1ccc2c(C)c(C(=O)Nc3ccc(S(=O)(=O)Nc4ncccn4)cc3)oc2c1	2.2	34.4	.
C[C@@H]1CN([C@H](C)CO)C(=O)Cc2cc(NC(=O)C3CCCCC3)ccc2O[C@@H]1CN(C)Cc1ccc(-c2ccccc2)cc1	-0.1	112.9*	-4.2
C[C@@H]1CN([C@H](C)CO)C(=O)Cc2cc(NC(=O)Nc3ccc(F)cc3)ccc2O[C@H]1CN(C)Cc1ccc2c(c1)OCO2	2.5	37.1	1.3
C[C@@H]1CCCCO[C@@H](CN(C)S(=O)(=O)c2ccc(Cl)cc2)[C@@H](C)CN([C@H](C)CO)C(=O)c2cc(NS(=O)(=O)c3ccc(F)cc3)ccc2O1	5.5	102.9*	.
C[C@H](CO)N1C[C@H](C)[C@H](CN(C)S(=O)(=O)c2cccs2)Oc2ccc(NC(=O)Nc3ccc(C(F)(F)F)cc3)cc2CC1=O	4.4	123.3*	.
C[C@H]1CN([C@@H](C)CO)C(=O)Cc2cc(NC(=O)Nc3cccc4ccccc34)ccc2O[C@H]1CN(C)Cc1ccc(Cl)c(Cl)c1	-3.9	88.1*	-1.3
C[C@H]1CN([C@@H](C)CO)C(=O)Cc2cc(NC(=O)C3CCCCC3)ccc2O[C@@H]1CN(C)Cc1ccc(-c2ccccc2)cc1	0.0	54.7	.
SMILES	STK33 inh	NOMO-1 viab	PD-1 reversal
COc1ccc(CN(C)C[C@H]2Oc3c(NC(=O)Nc4ccc(F)cc4)cccc3C(=O)N([C@@H](C)CO)C[C@@H]2C)cc1	.	55.8	.
COc1ccc(S(=O)(=O)Nc2ccc3c(c2)C(=O)N([C@H](C)CO)C[C@@H](C)[C@@H](CN(C)Cc2ccc(C(F)(F)F)cc2)O3)cc1	.	108.4*	-1.3
C[C@@H]1CCCCO[C@@H](CN(C)Cc2ccccc2)[C@@H](C)CN([C@H](C)CO)C(=O)c2cc(NS(=O)(=O)c3ccc(Cl)cc3)ccc2O1	0.5	40.5	-1.7
CCS(=O)(=O)c1nc2ccccc2n1CC(N)=O	0.4	7.9	1.3
COc1ccc(-c2cc(C(F)F)n3ncc(C(=O)Nc4cccc(NC(C)=O)c4)c3n2)cc1	0.1	28.9	-0.3
C[C@H]1CN([C@@H](C)CO)C(=O)c2cc(NC(=O)Nc3ccc(C(F)(F)F)cc3)ccc2O[C@@H]1CN(C)Cc1ccc(Cl)c(Cl)c1	-0.4	117.0*	-6.3
CCn1c2ccccc2c2cc(NS(=O)(=O)c3ccccc3)ccc21	.	136.4*	-0.5
C[C@@H]1CN([C@@H](C)CO)C(=O)c2cccc(NC(=O)Nc3ccc4c(c3)OCO4)c2O[C@@H]1CN(C)Cc1ccc(Cl)c(Cl)c1	.	55.8	-0.7
C[C@H]1CN([C@@H](C)CO)C(=O)c2cccc(NC(=O)C3CCCCC3)c2O[C@@H]1CN(C)C(=O)Nc1ccc(C(F)(F)F)cc1	.	15.4	-0.8
CS(=O)(=O)N(CC(=O)Nc1ccc(Oc2ccccc2)cc1)c1cc(Cl)c(Cl)cc1Cl	2.0	118.2*	0.0
Cc1cc2ncn(CC(O)COc3ccc(C(C)C)cc3)c2cc1C (stereo not given)	0.1	?	-6.0
C[C@H]1CN([C@@H](C)CO)C(=O)Cc2cc(N(C)C)ccc2O[C@H]1CN(C)Cc1ccc(Oc2ccccc2)cc1	1.0	52.1	-2.0
C[C@@H]1CN([C@H](C)CO)C(=O)c2cccc(NC(=O)Nc3ccc(F)cc3)c2O[C@H]1CN(C)Cc1ccccc1	.	99.5*	-6.5
C[C@H](CO)N1C[C@H](C)[C@H](CN(C)CC2CC2)Oc2ccc(NC(=O)CCCCCC(=O)Nc3ccccc3N)cc2CC1=O	.	140.4*	-0.8
CCOC(=O)c1cnc2ccc(OCC)cc2c1N1CCN(c2ccccc2)CC1	.	66.7	-0.5
CCOc1ccc2nc(SCC(=O)Nc3cccc(C(F)(F)F)c3)sc2c1	-3.0	-1.2	.
CC(NC(=O)c1ccccc1)c1nc2ccccc2n1Cc1ccc(Cl)cc1Cl (stereo not given)	3.6	20.7	-4.4
CC(C)OC(=O)CSc1nc(-c2ccccc2)cc(C(F)(F)F)c1C#N	4.6	14.8	-1.0
C[C@H]1CN([C@@H](C)CO)C(=O)c2cccc(NC(=O)Nc3cccc4ccccc34)c2O[C@H]1CN(C)Cc1ccc(C(F)(F)F)cc1	.	52.9	-2.3
CSc1nnc(-c2cc(OCC(F)(F)F)nc(OCC(F)(F)F)c2)n1Cc1ccco1	2.6	38.2	-14.2
Cc1cc(NC(=O)c2ccc(N)cc2)c(N)cc1N	?	29.8	5.4
CCn1c(SCC(=O)Nc2cccc(F)c2)nnc1-c1ccc(C)cc1	-3.1	19.1	0.0

From PubChem BioAssay
